Assay results as given in article PMC7862700, “An all-to-all approach to the identification of sequence-specific readers for epigenetic DNA modifications on cytosine”.

What was measured:
Assay in all cases: DAPPL (digital affinity profiling via proximity ligation, sequencing); 10 mM Tris-HCl pH 7.5, 50 mM NaCl, 1 mM DTT, 4% glycerol, room temperature, 30 min; GST-TFs on glutathione beads, 16-mer random dsDNA library, 0.1% formaldehyde crosslink after washing; high values mean tight binding
Conditions in all cases: protein: recombinant; tags: N-terminal GST; dsDNA, one strand shown
ETV1 = ETV1 (Homo sapiens, UniProt P50549 1-477)
Outline: (§1)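 Binding signal is each hexamer's read frequency for a factor divided by its frequency in the tag-only sample. The factors were GST-fused human transcription factors from yeast, captured on glutathione beads, DNA-barcoded and pooled with that sample. Pools were incubated with 200 nmole of a random double-stranded 16-mer DNA library in Tris/NaCl/DTT/glycerol buffer at room temperature for 30 min, then washed, crosslinked with 0.1% formaldehyde, proximity-ligated with BsaI/T4 ligase (1 h, 37 °C), PCR-amplified and sequenced on an Illumina NextSeq500.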

ERF = molecular target: T1, ERF (Homo sapiens, UniProt P50548 1-548)
T1 sequence: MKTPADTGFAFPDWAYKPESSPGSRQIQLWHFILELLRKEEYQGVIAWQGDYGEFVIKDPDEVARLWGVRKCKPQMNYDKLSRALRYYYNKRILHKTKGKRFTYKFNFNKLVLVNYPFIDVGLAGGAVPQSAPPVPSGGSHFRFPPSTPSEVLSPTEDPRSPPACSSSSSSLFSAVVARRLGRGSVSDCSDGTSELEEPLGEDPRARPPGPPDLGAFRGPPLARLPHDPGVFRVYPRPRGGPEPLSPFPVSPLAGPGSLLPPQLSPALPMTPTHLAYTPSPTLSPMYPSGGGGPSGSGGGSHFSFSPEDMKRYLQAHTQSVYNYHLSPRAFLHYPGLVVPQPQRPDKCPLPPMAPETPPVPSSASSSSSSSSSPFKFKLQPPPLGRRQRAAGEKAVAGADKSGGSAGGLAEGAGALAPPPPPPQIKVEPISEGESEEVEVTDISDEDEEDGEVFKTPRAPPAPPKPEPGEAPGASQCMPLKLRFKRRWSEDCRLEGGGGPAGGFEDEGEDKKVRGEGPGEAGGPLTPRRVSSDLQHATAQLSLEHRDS
Outline: as §1

ETV3L = molecular target: T2, ETV3L (Homo sapiens, UniProt Q6ZN32 1-361)
T2 sequence: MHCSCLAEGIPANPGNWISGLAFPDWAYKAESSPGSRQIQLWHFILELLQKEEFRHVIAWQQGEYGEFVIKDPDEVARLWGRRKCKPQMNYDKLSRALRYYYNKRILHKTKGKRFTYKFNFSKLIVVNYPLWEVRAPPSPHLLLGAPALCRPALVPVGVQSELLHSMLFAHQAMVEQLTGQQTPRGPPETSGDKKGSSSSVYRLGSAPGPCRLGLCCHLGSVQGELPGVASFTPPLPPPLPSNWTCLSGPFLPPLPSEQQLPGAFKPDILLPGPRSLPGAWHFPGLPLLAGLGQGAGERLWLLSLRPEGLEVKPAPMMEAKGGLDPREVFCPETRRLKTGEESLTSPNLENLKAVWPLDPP
Outline: as §1

ETS2 = molecular target: T3, ETS2 (Homo sapiens, UniProt P15036 1-469)
T3 sequence: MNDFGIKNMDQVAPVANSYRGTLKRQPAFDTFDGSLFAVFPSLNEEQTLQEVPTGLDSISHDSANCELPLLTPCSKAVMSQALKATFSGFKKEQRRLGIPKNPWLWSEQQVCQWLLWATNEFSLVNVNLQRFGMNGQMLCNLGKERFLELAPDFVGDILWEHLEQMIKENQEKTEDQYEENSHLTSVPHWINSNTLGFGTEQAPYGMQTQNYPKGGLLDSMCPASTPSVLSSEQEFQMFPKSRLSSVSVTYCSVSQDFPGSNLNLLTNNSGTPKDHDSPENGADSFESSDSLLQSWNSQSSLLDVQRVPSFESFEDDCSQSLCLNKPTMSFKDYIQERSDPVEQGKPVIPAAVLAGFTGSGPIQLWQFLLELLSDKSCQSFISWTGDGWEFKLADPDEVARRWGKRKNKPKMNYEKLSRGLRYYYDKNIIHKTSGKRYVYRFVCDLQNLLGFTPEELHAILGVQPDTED
Outline: as §1

SPDEF = molecular target: T4, SPDEF (Homo sapiens, UniProt O95238 1-335)
T4 sequence: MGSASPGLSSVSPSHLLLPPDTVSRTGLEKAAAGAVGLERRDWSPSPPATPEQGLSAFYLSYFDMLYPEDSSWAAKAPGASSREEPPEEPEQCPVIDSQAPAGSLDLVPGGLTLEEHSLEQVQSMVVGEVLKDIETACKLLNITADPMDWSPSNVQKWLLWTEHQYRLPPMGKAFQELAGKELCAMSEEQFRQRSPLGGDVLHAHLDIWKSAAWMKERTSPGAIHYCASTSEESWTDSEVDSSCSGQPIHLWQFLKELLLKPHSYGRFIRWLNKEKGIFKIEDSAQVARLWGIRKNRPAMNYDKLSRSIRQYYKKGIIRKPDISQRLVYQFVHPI
Outline: as §1

ETV7 = molecular target: T5, ETV7 (Homo sapiens, UniProt Q9Y603 1-341)
T5 sequence: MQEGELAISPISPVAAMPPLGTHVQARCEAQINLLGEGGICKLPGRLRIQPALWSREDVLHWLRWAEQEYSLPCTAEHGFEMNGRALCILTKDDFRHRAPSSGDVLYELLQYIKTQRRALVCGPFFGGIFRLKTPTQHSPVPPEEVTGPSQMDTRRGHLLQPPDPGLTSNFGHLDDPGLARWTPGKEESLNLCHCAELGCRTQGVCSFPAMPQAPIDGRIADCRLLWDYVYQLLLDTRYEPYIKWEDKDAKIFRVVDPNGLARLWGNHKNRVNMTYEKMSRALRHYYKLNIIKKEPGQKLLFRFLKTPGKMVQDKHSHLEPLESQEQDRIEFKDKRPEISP
Outline: as §1

ELF5 = molecular target: T6, ELF5 (Homo sapiens, UniProt Q9UKW6-2 1-255)
T6 sequence: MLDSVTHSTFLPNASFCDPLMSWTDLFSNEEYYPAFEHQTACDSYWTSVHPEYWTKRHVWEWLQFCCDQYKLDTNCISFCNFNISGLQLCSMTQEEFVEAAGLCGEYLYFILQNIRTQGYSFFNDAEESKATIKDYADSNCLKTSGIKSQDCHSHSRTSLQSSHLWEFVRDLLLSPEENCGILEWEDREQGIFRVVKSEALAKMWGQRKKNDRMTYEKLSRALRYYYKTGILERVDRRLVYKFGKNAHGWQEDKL
Outline: as §1

ETV3 = molecular target: T7, ETV3 (Homo sapiens, UniProt P41162-2 1-143)
T7 sequence: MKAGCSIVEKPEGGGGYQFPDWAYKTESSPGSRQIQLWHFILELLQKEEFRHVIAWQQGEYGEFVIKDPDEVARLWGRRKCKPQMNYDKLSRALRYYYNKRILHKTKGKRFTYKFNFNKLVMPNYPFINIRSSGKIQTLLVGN
Outline: as §1

ETV6 = ETV6 (Homo sapiens, UniProt P41212 1-452)
Outline: as §1

Sequence of ETV1 (P50549 whole entry, the tested form may be a part): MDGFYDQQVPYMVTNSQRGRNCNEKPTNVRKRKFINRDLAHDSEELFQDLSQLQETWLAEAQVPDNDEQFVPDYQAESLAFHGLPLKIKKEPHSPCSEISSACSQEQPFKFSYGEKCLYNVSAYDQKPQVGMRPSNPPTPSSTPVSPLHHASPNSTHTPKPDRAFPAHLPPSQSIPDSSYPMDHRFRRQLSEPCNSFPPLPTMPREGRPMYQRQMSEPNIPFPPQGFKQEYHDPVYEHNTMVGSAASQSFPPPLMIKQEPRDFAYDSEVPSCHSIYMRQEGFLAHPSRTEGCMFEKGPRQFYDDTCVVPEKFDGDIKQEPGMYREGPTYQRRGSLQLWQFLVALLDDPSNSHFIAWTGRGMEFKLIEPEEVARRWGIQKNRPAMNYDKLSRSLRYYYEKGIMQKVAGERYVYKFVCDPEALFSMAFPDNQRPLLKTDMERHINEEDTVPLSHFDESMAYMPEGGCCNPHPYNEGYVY
Sequence of ETV6 (P41212 whole entry): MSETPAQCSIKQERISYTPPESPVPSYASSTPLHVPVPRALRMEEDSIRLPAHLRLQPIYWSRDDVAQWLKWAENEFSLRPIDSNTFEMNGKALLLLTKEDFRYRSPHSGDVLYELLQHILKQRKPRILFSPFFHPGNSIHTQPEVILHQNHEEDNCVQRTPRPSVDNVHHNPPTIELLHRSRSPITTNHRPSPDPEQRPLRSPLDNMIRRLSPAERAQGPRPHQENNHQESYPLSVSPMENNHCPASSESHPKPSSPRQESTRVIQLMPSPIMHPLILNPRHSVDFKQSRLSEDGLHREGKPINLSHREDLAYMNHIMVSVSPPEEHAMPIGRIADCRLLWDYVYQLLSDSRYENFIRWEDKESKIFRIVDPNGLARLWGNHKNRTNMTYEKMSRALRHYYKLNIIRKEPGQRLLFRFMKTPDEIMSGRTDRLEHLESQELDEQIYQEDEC

AACCTA
binding signal (ETV1): 1.1 fold enrichment (6-mer frequency, TF over GST control)
binding signal (ERF): 1.03 fold enrichment (6-mer frequency, TF over GST control)
binding signal (ETV3L): 1.05 fold enrichment (6-mer frequency, TF over GST control)
binding signal (ETS2): 1.11 fold enrichment (6-mer frequency, TF over GST control)
binding signal (SPDEF): 1.08 fold enrichment (6-mer frequency, TF over GST control)
binding signal (ETV7): 1.03 fold enrichment (6-mer frequency, TF over GST control)
binding signal (ELF5): 1.07 fold enrichment (6-mer frequency, TF over GST control)
binding signal (ETV3): 1.07 fold enrichment (6-mer frequency, TF over GST control)
binding signal (ETV6): 1.1 fold enrichment (6-mer frequency, TF over GST control)
